Data reported in PubChem BioAssay (Tox21).
Records with an inconclusive call do not appear. A call without a number means that no potency is given here. Activity calls are given as the source filed them. Unless noted, calls come from the whole dose curve; as a rule, active = well fitted curve in the direction sought with a large enough effect in the repeat runs; inconclusive = weak or mixed curves; inactive = no such curve, though single readings can be large; an effect the other way counts as inactive or inconclusive.

Assays:
[1] = qHTS assay to identify small molecule antagonists of the sonic hedgehog signaling (Shh) pathway (AID 1259369; calls by dose curve; note: nearly all actives have a fitted effect of over 45% in size; note: potency is the fitted concentration of half-maximal effect)
Procedure, shortened: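 Luminescence readout: firefly Luc under Gli1 response element in 3T3Gli1-Luc cells (NIH/3T3 clone). Antagonist mode, stimulation by conditioned medium; compound exposure 24hr at 37 C, 5% CO2.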

[2] = qHTS assay to identify small molecule agonists of the androgen receptor (AR) signaling pathway in the presence of an antagonist - cell viability counter screen (AID 1259379); note: nearly all actives have a fitted effect of over 25% in size; note: potency is the fitted concentration of half-maximal effect
Procedure, shortened: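 Viability counter screen: CellTiter-Fluor fluorescence, measured in the same wells as the luciferase read-out. MDA-kb2 cells, 3,000/well, with nilutamide at 3.0uM final and compounds at 15 concentrations, 16 hr at 37C, 0% CO2.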

[3] = qHTS assay to identify small molecule agonists of the estrogen receptor beta (ER-beta) signaling pathway - cell viability counter screen (AID 1259380); note: nearly all actives have a fitted effect of over 30% in size; note: potency is the fitted concentration of half-maximal effect
Procedure, shortened: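 Luminescence read-out (CellTiter-Glo, 30 min, room temp) taken in the same wells as the beta-lactamase reporter assay; ER-beta-UAS-bla HEK293T cells exposed to DMSO-dissolved compounds for 16 hr at 37C in 2% charcoal-stripped FBS medium.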

[4] = target: Androgen receptor (Homo sapiens) (UniProt P10275); test: qHTS assay to identify small molecule agonists of the androgen receptor (AR) signaling pathway in the presence of an antagonist (AID 1259381; calls by dose curve; note: nearly all actives have a fitted effect of over 15% in size)
Androgen receptor (Homo sapiens), sequence (P10275 whole entry, looked up): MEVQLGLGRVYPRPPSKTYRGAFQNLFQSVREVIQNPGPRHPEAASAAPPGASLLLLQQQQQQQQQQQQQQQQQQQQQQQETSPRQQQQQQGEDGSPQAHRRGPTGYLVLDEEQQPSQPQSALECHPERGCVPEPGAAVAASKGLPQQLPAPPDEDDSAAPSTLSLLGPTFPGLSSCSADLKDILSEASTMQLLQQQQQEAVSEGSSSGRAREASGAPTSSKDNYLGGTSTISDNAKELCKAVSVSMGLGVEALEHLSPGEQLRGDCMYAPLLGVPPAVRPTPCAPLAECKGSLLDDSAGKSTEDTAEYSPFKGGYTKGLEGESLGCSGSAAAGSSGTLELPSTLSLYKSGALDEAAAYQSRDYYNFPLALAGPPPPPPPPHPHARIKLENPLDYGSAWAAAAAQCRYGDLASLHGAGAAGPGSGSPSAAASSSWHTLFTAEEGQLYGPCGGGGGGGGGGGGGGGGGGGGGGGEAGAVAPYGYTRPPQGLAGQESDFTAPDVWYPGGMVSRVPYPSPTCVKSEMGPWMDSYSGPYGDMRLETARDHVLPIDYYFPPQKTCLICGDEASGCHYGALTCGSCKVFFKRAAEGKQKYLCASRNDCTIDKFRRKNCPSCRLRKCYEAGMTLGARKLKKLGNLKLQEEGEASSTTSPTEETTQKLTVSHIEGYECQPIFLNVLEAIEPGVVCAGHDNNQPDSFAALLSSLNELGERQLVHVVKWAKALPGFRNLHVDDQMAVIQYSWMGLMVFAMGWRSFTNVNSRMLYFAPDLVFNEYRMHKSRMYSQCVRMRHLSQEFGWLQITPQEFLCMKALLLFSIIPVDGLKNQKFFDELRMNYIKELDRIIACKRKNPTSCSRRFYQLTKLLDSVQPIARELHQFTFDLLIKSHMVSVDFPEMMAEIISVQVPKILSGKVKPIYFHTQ
Procedure, shortened: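 Luciferase read-out (ONE-Glo, 30min room temperature) in MDA-kb2 MMTV-reporter cells; agonist mode run in presence of AR antagonist nilutamide, 3.0uM final. Compounds tested as 15-point series, 16hr exposure at 37C, 0% CO2.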

[5] = qHTS assay to identify small molecule antagonists of the estrogen receptor beta (ER-beta) signaling pathway - cell viability counter screen (AID 1259382); note: nearly all actives have a fitted effect of over 55% in size; note: potency is the fitted concentration of half-maximal effect
Procedure, shortened: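 Luminescent ATP read-out (CellTiter-Glo, 30 min, RT) taken in the same wells as the bla reporter assay. HEK293T ER-beta-UAS-bla cells in 2% charcoal-stripped FBS were exposed to compounds with 1nM E2 for 16 hr at 37C.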

[6] = target: Estrogen receptor (Homo sapiens) (UniProt P03372); test: qHTS assay to identify small molecule agonists of the estrogen receptor alpha (ER-alpha) signaling pathway in the presence of an antagonist (AID 1259383; calls by dose curve; note: nearly all actives have a fitted effect of over 15% in size; note: potency is the fitted concentration of half-maximal effect; for activation: top concentration of the series differs between compounds)
Estrogen receptor (Homo sapiens), sequence (P03372 whole entry, looked up): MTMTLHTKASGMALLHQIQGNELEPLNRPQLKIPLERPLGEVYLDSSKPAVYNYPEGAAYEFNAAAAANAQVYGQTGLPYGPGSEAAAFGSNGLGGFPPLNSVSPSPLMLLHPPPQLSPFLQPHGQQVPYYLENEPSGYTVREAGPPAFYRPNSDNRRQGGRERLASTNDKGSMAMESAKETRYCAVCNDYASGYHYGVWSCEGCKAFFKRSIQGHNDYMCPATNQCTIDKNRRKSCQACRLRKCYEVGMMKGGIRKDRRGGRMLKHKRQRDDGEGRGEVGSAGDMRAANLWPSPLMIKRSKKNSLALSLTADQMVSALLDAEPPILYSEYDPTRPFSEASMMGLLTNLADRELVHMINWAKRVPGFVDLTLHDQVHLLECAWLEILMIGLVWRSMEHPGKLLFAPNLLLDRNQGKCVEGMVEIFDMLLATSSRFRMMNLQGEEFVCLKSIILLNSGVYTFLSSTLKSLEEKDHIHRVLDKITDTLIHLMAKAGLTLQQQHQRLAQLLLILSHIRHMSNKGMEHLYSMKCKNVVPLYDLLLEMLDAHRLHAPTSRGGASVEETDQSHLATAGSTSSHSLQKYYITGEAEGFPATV
Procedure, shortened: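 Luciferase luminescence (ONE-Glo, 30min at room temperature) measured in VM7Luc4E2 cells after 22hr compound exposure at 15 concentrations, with 10.0nM ICI-182,780 final present; cells express endogenous ER-alpha and carry four EREs upstream of luciferase.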

[7] = qHTS assay to identify small molecule agonists or antagonists of the thyroid stimulating hormone receptor (TSHR) signaling pathway - wild type cell line counter screen (AID 1259384; calls by dose curve)
Procedure, shortened: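 Counter screen in untransfected Hek293: compounds (15-point titration, triplicate) plus phosphodiesterase inhibitor Ro20-1724 added after 18 h plating; 30 min RT. Intracellular cAMP via competitive d2/cryptate immunoassay, 1 h incubation.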

[8] = target: Thyrotropin receptor (Homo sapiens) (UniProt P16473); test: qHTS assay to identify small molecule antagonists of the thyroid stimulating hormone receptor (TSHR) signaling pathway (AID 1259385; calls by dose curve; note: nearly all actives have a fitted effect of over 20% in size)
Thyrotropin receptor (Homo sapiens), sequence (P16473 whole entry, looked up): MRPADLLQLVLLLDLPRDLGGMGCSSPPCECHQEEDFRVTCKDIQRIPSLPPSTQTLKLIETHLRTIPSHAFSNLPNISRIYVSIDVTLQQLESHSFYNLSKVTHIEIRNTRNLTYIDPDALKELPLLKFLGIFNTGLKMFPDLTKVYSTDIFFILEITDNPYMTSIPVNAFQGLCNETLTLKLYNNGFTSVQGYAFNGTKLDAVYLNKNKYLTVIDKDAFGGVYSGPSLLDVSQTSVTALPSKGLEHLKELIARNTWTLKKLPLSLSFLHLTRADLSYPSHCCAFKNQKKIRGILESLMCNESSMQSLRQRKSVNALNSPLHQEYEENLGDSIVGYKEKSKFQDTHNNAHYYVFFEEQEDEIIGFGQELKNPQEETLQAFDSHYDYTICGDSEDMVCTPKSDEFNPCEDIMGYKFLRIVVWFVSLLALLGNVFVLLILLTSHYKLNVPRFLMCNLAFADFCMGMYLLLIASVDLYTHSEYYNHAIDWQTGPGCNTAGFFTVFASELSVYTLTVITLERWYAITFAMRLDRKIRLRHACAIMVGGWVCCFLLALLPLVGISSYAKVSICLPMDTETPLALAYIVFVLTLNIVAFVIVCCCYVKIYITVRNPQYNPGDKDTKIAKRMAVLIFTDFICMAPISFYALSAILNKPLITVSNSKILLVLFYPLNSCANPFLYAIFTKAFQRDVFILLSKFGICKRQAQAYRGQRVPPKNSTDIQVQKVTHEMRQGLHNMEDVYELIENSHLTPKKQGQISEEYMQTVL
Procedure, shortened: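 Antagonist mode: compound-treated TSHR-expressing HEK293 cells were stimulated with 1.5 ng/mL TSH (final) in presence of Ro20-1724 for 30 min at RT. HTRF cAMP detection after 1 h; each compound tested at 15 concentrations, triplicate.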

[9] = qHTS assay to identify small molecule agonists of the estrogen receptor alpha (ER-alpha) signaling pathway in the presence of an antagonist - cell viability counter screen (AID 1259386);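 note: cells exposed to compounds for 22 h at 37 °C before the viability read; nearly all actives have a fitted effect of over 30% in size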; note: potency is the fitted concentration of half-maximal effect
Procedure, shortened: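 Read-out: CellTiter-Fluor fluorescence after 1hr reagent incubation, measured in the same wells as the luciferase readout. VM7Luc4E2 cells were exposed to 15 compound concentrations with 10.0nM ICI-182,780 for 22hr at 37C.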

[10] = target: Progesterone receptor (Homo sapiens) (UniProt P06401); test: qHTS assay to identify small molecule agonists of the progesterone receptor (PR) signaling pathway (AID 1346784; calls by dose curve; note: nearly all actives have a fitted effect of over 30% in size)
Progesterone receptor (Homo sapiens), sequence (P06401 whole entry, looked up): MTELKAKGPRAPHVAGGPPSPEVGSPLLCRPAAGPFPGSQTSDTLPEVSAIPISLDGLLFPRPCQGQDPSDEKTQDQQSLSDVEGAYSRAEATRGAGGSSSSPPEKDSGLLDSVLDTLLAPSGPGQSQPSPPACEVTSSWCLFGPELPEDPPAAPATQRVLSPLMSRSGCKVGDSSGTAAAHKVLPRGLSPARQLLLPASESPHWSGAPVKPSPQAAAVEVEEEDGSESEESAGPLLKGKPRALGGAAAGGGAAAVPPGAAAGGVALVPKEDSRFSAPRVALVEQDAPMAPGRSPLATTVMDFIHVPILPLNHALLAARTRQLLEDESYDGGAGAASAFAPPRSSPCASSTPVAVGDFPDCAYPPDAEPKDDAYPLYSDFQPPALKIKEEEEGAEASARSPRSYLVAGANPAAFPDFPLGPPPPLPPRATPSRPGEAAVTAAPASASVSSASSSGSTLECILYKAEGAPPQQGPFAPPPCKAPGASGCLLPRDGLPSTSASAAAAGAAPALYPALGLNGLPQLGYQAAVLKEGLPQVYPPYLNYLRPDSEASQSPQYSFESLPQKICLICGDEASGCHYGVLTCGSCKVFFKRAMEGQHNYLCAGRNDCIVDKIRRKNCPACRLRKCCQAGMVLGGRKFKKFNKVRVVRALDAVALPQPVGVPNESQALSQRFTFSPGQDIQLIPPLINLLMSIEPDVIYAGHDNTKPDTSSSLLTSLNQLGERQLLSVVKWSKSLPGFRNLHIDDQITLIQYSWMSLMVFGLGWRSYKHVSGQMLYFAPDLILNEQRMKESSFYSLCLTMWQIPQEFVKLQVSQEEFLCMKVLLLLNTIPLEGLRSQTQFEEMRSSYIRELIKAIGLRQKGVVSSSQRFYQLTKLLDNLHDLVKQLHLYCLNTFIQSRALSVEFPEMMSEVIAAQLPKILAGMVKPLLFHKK
Procedure, shortened: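 Cells (PR-UAS-bla HEK 293T, GripTite) were plated in assay medium containing 2% charcoal-stripped FBS and incubated 6 hr. Test compounds in DMSO were added for 16 hr at 37C. FRET substrate was then loaded for 2 hr at room temperature before fluorescence reading.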

[11] = target: Progesterone receptor (Homo sapiens) (UniProt P06401); test: qHTS assay to identify small molecule antagonists of the progesterone receptor (PR) signaling pathway (AID 1346795; active = well fitted inhibition curve with a large enough effect in the signal ratio in the repeat runs, not every such curve was filed as active; the % refers to the signal ratio; note: potency is the fitted concentration of half-maximal effect)
Procedure, shortened: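 Antagonist mode: compounds tested against 1 nM (final) promegestone stimulation in HEK293T cells expressing PR-UAS-bla reporter, 16 hr at 37C, 5% CO2; beta-lactamase activity detected via B/G FRET substrate after 2 hr at room temperature.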

[12] = qHTS assay to identify small molecule antagonists of the progesterone receptor (PR) signaling pathway - cell viability counter screen (AID 1346798); note: nearly all actives have a fitted effect of over 50% in size; note: potency is the fitted concentration of half-maximal effect
Procedure, shortened: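 Counter screen for cytotoxicity: viability of PR-UAS-bla HEK293T cells was measured with CellTiter-Glo luminescence following 16 hr compound exposure in the presence of R5020.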

[13] = qHTS assay to identify small molecule agonists of the progesterone receptor (PR) signaling pathway - cell viability counter screen (AID 1346799; calls by dose curve; note: nearly all actives have a fitted effect of over 45% in size; note: potency is the fitted concentration of half-maximal effect)
Procedure, shortened: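 Cells (PR-UAS-bla HEK293T) are plated at 3,000/well in 2% charcoal-stripped FBS medium, rested 6 hr, dosed and incubated 16 hr at 37C. CellTiter-Glo is then added and luminescence measured after 30 min at room temperature.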

[14] = qHTS assay to identify small molecule antagonists of the TGF-beta/Smad signaling pathway - cell viability counter screen (AID 1346824); note: nearly all actives have a fitted effect of over 50% in size; note: potency is the fitted concentration of half-maximal effect
Procedure, shortened: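 Cytotoxicity counter-screen run in the same wells as the beta-lactamase Smad reporter read: CellTiter-Glo luminescence after 30 min at room temperature. HEK 293T SBE-bla cells had 5 hr compound exposure at 37 C with TGF-beta1 (0.25 ng/mL stock).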

[15] = qHTS assay to identify small molecule agonists of the TGF-beta/Smad signaling pathway - cell viability counter screen (AID 1346829); note: nearly all actives have a fitted effect of over 45% in size; note: potency is the fitted concentration of half-maximal effect
Procedure, shortened: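 HEK 293T SBE-bla line, 5 hr compound exposure at 37 C, multiplexed CellTiter-Glo viability read by luminescence.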

[16] = qHTS assay to identify small molecule agonists of the TGF-beta/Smad signaling pathway (AID 1346859; active = well fitted activation curve with a large enough effect in the signal ratio in the repeat runs, not every such curve was filed as active; the % refers to the signal ratio; note: series mostly up to about 77 µM)
Procedure, shortened: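 Reporter line: HEK 293T with stably integrated SBE-controlled beta-lactamase. Compound exposure lasts 5 hr at 37 C and 5% CO2; substrate loading follows for 2 hr at room temperature, with emission read at 460 and 530 nm.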

[17] = target: Thyrotropin-releasing hormone receptor (Homo sapiens) (UniProt P34981); test: qHTS assay to identify small molecule antagonists of the thyrotropin-releasing hormone receptor (TRHR) signaling pathway (AID 1346877; active = well fitted inhibition curve with a large enough effect in the repeat runs, not every such curve was filed as active; note: potency is the fitted concentration of half-maximal effect)
Thyrotropin-releasing hormone receptor (Homo sapiens), sequence (P34981 whole entry, looked up): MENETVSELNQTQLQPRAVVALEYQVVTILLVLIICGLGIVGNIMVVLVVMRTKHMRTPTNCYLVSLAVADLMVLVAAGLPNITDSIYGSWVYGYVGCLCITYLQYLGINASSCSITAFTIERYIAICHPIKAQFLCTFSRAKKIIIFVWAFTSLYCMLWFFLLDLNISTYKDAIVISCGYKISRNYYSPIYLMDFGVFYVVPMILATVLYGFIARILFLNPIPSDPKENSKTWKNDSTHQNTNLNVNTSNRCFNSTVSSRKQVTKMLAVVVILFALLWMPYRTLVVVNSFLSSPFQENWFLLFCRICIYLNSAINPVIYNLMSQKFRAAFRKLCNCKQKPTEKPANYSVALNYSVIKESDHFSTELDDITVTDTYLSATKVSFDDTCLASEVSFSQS
Procedure, shortened: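 HEK293/TRHR cells, 18 h, 37 °C; Ca2+ dye 2 h; cpd 5 min RT; TRH 1 nM final; fluorescence read 3 min, 1 s intervals; 15 concs, triplicate.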

[18] = target: Thyrotropin-releasing hormone receptor (Homo sapiens) (UniProt P34981); test: qHTS assay to identify small molecule agonists of the thyrotropin-releasing hormone receptor (TRHR) signaling pathway (AID 1346891; calls by dose curve; note: potency is the fitted concentration of half-maximal effect;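 for activation: HEK293 cells expressing TRHR with calcium dye readout; series mostly up to about 58 µM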)
Procedure, shortened: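 Cells: TRHR-Hek293, seeded and incubated 18 h. Dye loading: 2 h at 37 °C. Compound added from DMSO stock by pin tool. Read-out: kinetic calcium fluorescence over 3 min.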

[19] = target: Estrogen receptor beta (Homo sapiens) (UniProt Q92731); test: qHTS assay to identify small molecule antagonists of the estrogen receptor beta (ER-beta) signaling pathway (AID 1259378; active = well fitted inhibition curve with a large enough effect in the signal ratio in the repeat runs, not every such curve was filed as active; the % refers to the signal ratio; note: potency is the fitted concentration of half-maximal effect)
Estrogen receptor beta (Homo sapiens), sequence (Q92731 whole entry, looked up): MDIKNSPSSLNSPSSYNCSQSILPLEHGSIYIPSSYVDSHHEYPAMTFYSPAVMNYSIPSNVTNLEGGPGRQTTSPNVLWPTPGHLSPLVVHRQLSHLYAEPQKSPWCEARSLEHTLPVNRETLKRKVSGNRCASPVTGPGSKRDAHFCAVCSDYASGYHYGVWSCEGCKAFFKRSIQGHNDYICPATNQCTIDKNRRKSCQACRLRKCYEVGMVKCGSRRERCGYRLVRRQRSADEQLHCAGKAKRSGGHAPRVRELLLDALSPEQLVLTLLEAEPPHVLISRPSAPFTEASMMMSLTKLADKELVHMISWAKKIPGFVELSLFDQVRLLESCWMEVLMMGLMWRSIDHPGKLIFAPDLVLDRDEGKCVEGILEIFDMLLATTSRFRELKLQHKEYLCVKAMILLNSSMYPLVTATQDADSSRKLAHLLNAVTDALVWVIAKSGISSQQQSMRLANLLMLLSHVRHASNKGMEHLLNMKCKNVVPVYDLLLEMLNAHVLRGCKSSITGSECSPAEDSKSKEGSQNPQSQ
Procedure, shortened: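 Antagonist mode: compounds added to beta-lactamase reporter HEK293T ER-beta-UAS cells stimulated with E2 (1nM final), 16 hr at 37C. LiveBLAzer B/G FRET substrate, 2 hours room temperature, fluorescence read-out.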

COC(=O)c1cc(Cl)ccc1OC
Potency [1]: inactive
Potency [2]: inactive
Potency [3]: inactive
Potency [4]: inactive
Potency [5]: inactive
Potency [6]: inactive
outcome [7]: inactive
Potency [8]: inactive
Potency [9]: inactive
Potency [10]: inactive
Potency [11]: inactive
Potency [12]: inactive
Potency [13]: inactive
Potency [14]: inactive
Potency [15]: inactive
Potency [16]: inactive
Potency [17]: inactive
Potency [18]: inactive

CC1=C(C(=O)OC(C)C)C(c2cccc([N+](=O)[O-])c2)C(C(=O)OC2CN(C(c3ccccc3)c3ccccc3)C2)=C(N)N1 (stereo not drawn)
Potency [1]: 29.8 µM (active)
Potency [19]: 16.8 µM (active)
Potency [6]: inactive
outcome [7]: inactive
Potency [8]: inactive
Potency [16]: inactive
Potency [17]: inactive
Potency [18]: inactive

CCCC(=O)OC[C@@H](OC(=O)CCC)[C@@H](OC(=O)CCC)[C@H](Cn1c2nc(=O)[nH]c(=O)c-2nc2cc(C)c(C)cc21)OC(=O)CCC
Potency [1]: 2.37 µM (active)
Potency [2]: inactive
Potency [3]: 16.8 µM (active)
Potency [4]: inactive
Potency [5]: inactive
Potency [6]: inactive
outcome [7]: inactive
Potency [8]: inactive
Potency [12]: inactive
Potency [14]: inactive
Potency [15]: inactive
Potency [17]: inactive
Potency [18]: 13.5 µM (active)

Clc1ccc2cc3ccccc3cc2c1
Potency [1]: inactive
Potency [2]: inactive
Potency [3]: inactive
Potency [4]: inactive
Potency [5]: inactive
Potency [6]: inactive
Potency [9]: inactive
Potency [12]: inactive
Potency [13]: inactive
Potency [14]: inactive
Potency [15]: inactive
Potency [17]: inactive
Potency [18]: inactive

COC(=O)C1=C(C)NC(C)=C(C(=O)OCCc2ccc(N3CCN(C(c4ccccc4)c4ccccc4)CC3)cc2)C1c1cccc([N+](=O)[O-])c1 (stereo not drawn)
Potency [1]: inactive
Potency [2]: inactive
Potency [3]: inactive
Potency [4]: inactive
Potency [5]: inactive
Potency [6]: inactive
Potency [9]: inactive
Potency [10]: inactive
Potency [11]: inactive
Potency [12]: inactive
Potency [14]: inactive
Potency [15]: inactive
Potency [16]: inactive

ON=C1CCCC1
Potency [1]: inactive
Potency [2]: inactive
Potency [3]: 35.6 µM (active)
Potency [4]: inactive
Potency [5]: inactive
Potency [6]: inactive
outcome [7]: inactive
Potency [8]: inactive
Potency [11]: inactive
Potency [12]: inactive
Potency [13]: 63.3 µM (active)
Potency [14]: inactive
Potency [15]: inactive
Potency [16]: inactive
Potency [17]: inactive
Potency [18]: inactive

CCCCCCCCCCCCCCCCCC[N+](C)(C)C
Potency [1]: 0.274 µM (active)
Potency [2]: 61.3 µM (active)
Potency [3]: 27.4 µM (active)
Potency [4]: inactive
Potency [5]: 30.7 µM (active)
Potency [6]: inactive
outcome [7]: inactive
Potency [8]: inactive
Potency [12]: 48.7 µM (active)
Potency [13]: 54.6 µM (active)
Potency [14]: 43.8 µM (active)
Potency [15]: 43.8 µM (active)
Potency [16]: inactive
Potency [17]: 30.3 µM (active)
Potency [18]: 34.8 µM (active)

Nc1ccc(N)c2ccccc12
Potency [1]: 12.2 µM (active)
Potency [2]: 61.1 µM (active)
Potency [3]: 24.3 µM (active)
Potency [4]: inactive
Potency [5]: 27.3 µM (active)
Potency [6]: inactive
outcome [7]: inactive
Potency [9]: 30.6 µM (active)
Potency [11]: 54.4 µM (active)
Potency [17]: inactive
Potency [18]: inactive

CCCCCCCCCCC=O
Potency [1]: inactive
Potency [2]: inactive
Potency [3]: inactive
Potency [4]: inactive
Potency [5]: inactive
outcome [7]: inactive
Potency [8]: inactive
Potency [9]: inactive
Potency [10]: inactive
Potency [11]: inactive
Potency [12]: inactive
Potency [14]: inactive
Potency [15]: inactive
Potency [16]: inactive
Potency [17]: inactive
Potency [18]: inactive

CCCN(CCC)C(=O)C(CCC(=O)OCCCN1CCN(CCOC(=O)Cc2c(C)n(C(=O)c3ccc(Cl)cc3)c3ccc(OC)cc23)CC1)NC(=O)c1ccccc1 (stereo not drawn)
Potency [1]: 9.44 µM (active)
Potency [2]: inactive
Potency [3]: 10.6 µM (active)
Potency [4]: inactive
Potency [5]: 13.3 µM (active)
Potency [6]: 11.9 µM (active)
outcome [7]: inactive
Potency [9]: 21.1 µM (active)
Potency [10]: inactive
Potency [12]: inactive
Potency [14]: inactive
Potency [15]: inactive

CCCCCCCC/C=C/CCCCCCCC1=NCCN1CCO
Potency [1]: 54.5 µM (active)
Potency [19]: 54.5 µM (active)
Potency [2]: 61.1 µM (active)
Potency [4]: inactive
Potency [5]: 54.5 µM (active)
Potency [13]: 61.1 µM (active)
Potency [14]: inactive
Potency [15]: inactive
Potency [17]: inactive
Potency [18]: inactive

CCC(C)Nc1ccc(NC(C)CC)cc1 (stereo not drawn)
Potency [1]: 3.93 µM (active)
Potency [2]: 24.8 µM (active)
Potency [3]: 3.93 µM (active)
Potency [4]: inactive
Potency [5]: 5.55 µM (active)
Potency [6]: inactive
Potency [9]: 17.6 µM (active)
Potency [11]: 55.5 µM (active)
Potency [15]: 39.7 µM (active)
Potency [17]: inactive
Potency [18]: inactive

CC(=O)N1CCN(c2ccc(OC[C@H]3CO[C@](Cn4ccnc4)(c4ccc(Cl)cc4Cl)O3)cc2)CC1
Potency [1]: 3.06 µM (active)
Potency [19]: 21.7 µM (active)
Potency [2]: 54.5 µM (active)
Potency [3]: 48.6 µM (active)
Potency [5]: 30.6 µM (active)
Potency [6]: inactive
outcome [7]: inactive
Potency [9]: 61.1 µM (active)
Potency [11]: 13.7 µM (active)
Potency [12]: 30.6 µM (active)
Potency [13]: 30.6 µM (active)
Potency [16]: inactive
